Most compounds without a hit are left out; they make up all but 2.1% or so of the library.
GSH fluor: GSH bead compound fluorescence profile | fluorescence (KMESF) at 10 µM | GSH beads flow cytometry, compound fluorescence 488/530 nm; active compounds read high | 0.25% of 190,000 active; in the data active = fluorescence above about 89;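 also: glutathione beads carrying GST-tagged Bcl family fusion proteins plus one bare bead set; values are compound well signal with DMSO vehicle wells as background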
EP2 modulator: EP2 receptor (human) modulation; P43116; EP2-expressing cells, cAMP HTRF FRET, PGE2 co-stimulation; induction, % at 25 µM; 0.83% of 260,000 active;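 active = compounds whose cAMP rise, as percent of the full-agonist control response, exceeds 60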;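 also: rat C6 glioma line stably carrying human EP2 under a CMV promoter; the protocol text gives 20 µM as final concentration; 100% = response of wells given 1 µM PGE2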
Target sequence (P43116 whole entry, looked up): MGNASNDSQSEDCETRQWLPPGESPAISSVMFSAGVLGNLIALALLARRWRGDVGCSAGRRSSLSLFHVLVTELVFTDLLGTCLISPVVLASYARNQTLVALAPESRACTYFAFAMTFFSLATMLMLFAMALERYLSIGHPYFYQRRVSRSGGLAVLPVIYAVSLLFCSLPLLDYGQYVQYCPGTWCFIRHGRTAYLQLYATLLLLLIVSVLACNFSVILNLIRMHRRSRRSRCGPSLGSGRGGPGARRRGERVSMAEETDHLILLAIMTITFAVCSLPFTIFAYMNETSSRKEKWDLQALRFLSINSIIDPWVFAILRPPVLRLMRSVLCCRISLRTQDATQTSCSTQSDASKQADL
EP2 antag: EP2 receptor (human) inhibition. P43116. C6 glioma cells expressing human EP2, cAMP TR-FRET; cells stimulated with saturating PGE2. inhibition, % at 25 µM. 0.52% of 260,000 active. AID 1422;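 active = percent inhibition above 40 after rounding to a whole number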;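 also: rat C6 glioma host cells with rolipram phosphodiesterase inhibitor present; the protocol text gives 20 µM as final concentration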
Avidin bead fluor: avidin bead compound fluorescence profile | Avidin beads, compound fluorescence 488/530 nm, flow cytometry; active compounds read high | 0.38% of 220,000 active | fluorescence (KMESF) at 10 µM; in the data active = fluorescence above about 47
HMGR II inh: blocks class II HMG-CoA reductase of Enterococcus faecalis. 0.41% of 190,000 active. purified E. faecalis HMGR, NADPH absorbance 340 nm kinetic. inhibition, % at 10 µM;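 active = inhibition above a set limit, the median over all tested compounds plus 3 SD, cut at about 9.5% in these data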;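 also: enzyme runs in reverse so mevalonate oxidation gives rising NADPH absorbance; 0% = complete reaction with DMSO and 100% = background rate lacking mevalonate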
Starred values were filed as active, the others as inactive; . = not tested or not shown; ! = a repeat was not active.

SMILES	GSH fluor	EP2 modulator	EP2 antag	Avidin bead fluor	HMGR II inh
Cc1cccc(NCc2cc(Cl)cc(Cl)c2O)n1	17	54	0	175*	-5
Cc1cc(C)n2nc(CC(=O)NC3(c4ccc(F)cc4)CCCC3)nc2n1	.	16	.	.	.
O=C(O)CSc1nnc(CSc2nc3ccccc3s2)n1-c1ccccc1	22	22	7	10	11*
CC1=C(C#N)c2nc(N)c(C#N)c(C)c2/C1=C/c1cccc(F)c1	.	-87	27	.	.
N#Cc1cnc(SCC(=O)NNC(=O)COc2ccccc2)nc1N	.	2	11	.	.
CS(=O)(=O)N(CC(N)=O)c1cccc(Br)c1	13	15	19	6	17*
COc1ccc(C2NC(=S)N3C(c4ccc(OC)cc4)NC(=S)N23)cc1 (stereo unspecified)	266*	-14	14	8	-3
O=C(O)CSc1cc(NS(=O)(=O)c2cccc([N+](=O)[O-])c2)c2ccccc2c1O	.	-36	13	7	.
CN(C)S(=O)(=O)c1cccc(C(=O)Nc2ccc(S(=O)(=O)N3CCCC3)cc2)c1	13	-21	4	11	14*
COC1=CC(=O)C(O)=C(CCCCCCC/C=C/CCCCCCCC2=C(O)C(=O)C=C(OC)C2=O)C1=O	.	.	54*	.	.
COc1cccc2cc(C(=O)N3C(C)CCCC3C)c(=O)oc12 (stereo unspecified)	61	-3	8	7	4
COCCn1c(SCC(=O)Nc2cc(C)ccc2OC)nnc1-c1ccoc1C	.	-15	6	.	.
O=C(O)CCNc1cc2ccccc2cc1C(=O)O	255*	15	13	6	0
CCOc1ccc(NC(=O)CSc2nc(C)cc(C)c2C#N)cc1	.	-21	7	.	.
CN1[C@@H]2CC(OC(=O)[C@@H](CO)c3ccccc3)C[C@H]1[C@H]1O[C@H]12 (stereo partly specified)	.	24	52*	.	.
CCN(CC)C(=O)C1CCN(Cc2ccc(Cl)cc2)CC1	.	7	17	.	.
C[C@@H]1CC=C[C@H]2[C@H]1C(=O)N(Cc1ccccc1)[C@H]2c1ccc(C(F)(F)F)cc1	.	61*	8	7	.
CCOC(=O)c1sc(NC(=O)CSc2nnc(C)s2)c(C(=O)OCC)c1C	57	34	6	7	-6
Cn1c(CO)nc2ccccc21	.	-8	11	.	.
Cc1cccc(S(=O)(=O)NCCC(=O)OC(C)C(=O)NC(=O)NC2CCCCC2)c1 (stereo unspecified)	258*	9	22	8	0
COCCn1nnnc1C(c1cc2c(C)cc(C)cc2[nH]c1=O)N1CCCc2ccccc21 (stereo unspecified)	.	36	9	.	.
C=CCc1cc(C)ccc1OCCCC(C(=O)OCC)C(=O)OCC	14	61*	7	5	-3
C=CCn1c(=S)[nH]c2scc(-c3ccc(C)o3)c2c1=O	25	-7	34	16	-5
CCOc1ccccc1-n1c(SCC(=O)N(C)C)nnc1-c1ccco1	.	37	12	.	.
Cn1cccc1C(=O)OCC(=O)N1CC(=O)Nc2ccccc21	10	2	4	34	11*
SMILES	GSH fluor	EP2 modulator	EP2 antag	Avidin bead fluor	HMGR II inh
Oc1ccc(Nc2nc3ccccc3nc2Nc2ccc(O)cc2)cc1	24	-38	3	80*	3
CC(C)=Cc1oc2ccc([N+](=O)[O-])cc2c1N1CC(C)OC(C)C1 (stereo unspecified)	12	62*	9	11	-2
O=C(O)CSc1nnc(-c2ccccn2)o1	.	14	12	.	.
CC(=O)N(Cc1ccccc1)c1nc(-c2ccccc2)cs1	13	64*	8	12	5
COc1ccc(N2CCN(C(CNC(C)=O)c3ccco3)CC2)cc1 (stereo unspecified)	14	-4	5	10	-10
CC(=O)c1cc(C#N)c(SCCC(C)C)nc1C	34	61*	5	14	-1
C=CCNC(=O)c1c(NC(=O)c2ccccc2C)sc2c1CCCC2	.	21	9	.	.
COc1ccc(NC(=O)CSc2nnc3c4c(C)c(C)sc4nc(C(C)C)n23)c(OC)c1	.	-4	6	.	.
O=C(O)c1ccccc1CN1CCC[C@@H](C(=O)O)C1	.	3	48*	.	.
Nc1nc(SCC2CCCCC2[N+](=O)[O-])c2[nH]cnc2n1 (stereo unspecified)	.	-7	16	.	.

Source: PubChem BioAssay (several laboratories)
